Experimental data reported in PubChem BioAssay AID1159580 (chemical genetic matrix, 2015).
The campaign covered roughly 5,500 compounds. About 2,000 (36%) were called active. Not shown: some 18% with an inconclusive outcome. No stated cut-off is given here; in the data, active means normalized growth mostly below about 0.91 (no sharp cut-off); inconclusive means no clear call, values can overlap the other calls; inactive means mostly above about 0.92. This is one part of the list.

Assay: chemical genetic growth profiling, strain panel (AID 1159580);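 further: tested at 20 µM; growth read once vehicle control cultures reached saturation at 30 °C; 1 = growth at the plate median or of vehicle wells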
Conditions: growth OD

Measured: normalized growth

CCCCCCCCCCCCC[N+](C)(C)Cc1ccccc1
active: S. cerevisiae deletion strains, locus YJR075W, strain HOC1, stronger effect = lower value 0.0621 | S. cerevisiae deletion strains, locus YKL009W, strain mrt4, stronger effect = lower value 0.102 | S. cerevisiae deletion strains, locus YKL068W, stronger effect = lower value 0.0707 | S. cerevisiae deletion strains, locus YKL085W, strain MDH1 (second series), stronger effect = lower value 0.0622 | S. cerevisiae deletion strains, locus YKL085W, strain MDH1, stronger effect = lower value 0.0622 | S. cerevisiae deletion strains, locus YKL160W, strain elf1, stronger effect = lower value 0.0609 | S. cerevisiae deletion strains, locus YKL190W, strain CNB1, stronger effect = lower value 0.0462 | S. cerevisiae deletion strains, locus YKR001C, strain vps1, stronger effect = lower value 0.0665 | S. cerevisiae deletion strains, locus YKR026C, strain gcn3, stronger effect = lower value 0.0645 | S. cerevisiae deletion strains, locus YKR091W, strain srl3, stronger effect = lower value 0.0591 | S. cerevisiae deletion strains, locus YLL001W, strain dnm1, stronger effect = lower value 0.0643 | S. cerevisiae deletion strains, locus YLL026W, stronger effect = lower value 0.0581 | S. cerevisiae deletion strains, locus YLL041C, strain sdh2, stronger effect = lower value 0.0534 | S. cerevisiae deletion strains, locus YLR027C, strain aat2, stronger effect = lower value 0.0632 | S. cerevisiae deletion strains, locus YLR039C, strain RIC1, stronger effect = lower value 0.0768 | S. cerevisiae deletion strains, locus YLR058C, strain SHM2, stronger effect = lower value 0.0468 | S. cerevisiae deletion strains, locus YLR102C, strain apc9, stronger effect = lower value 0.0591 | S. cerevisiae deletion strains, locus YLR113W, strain HOG1, stronger effect = lower value 0.115 | S. cerevisiae deletion strains, locus YLR221C, strain rsa3, stronger effect = lower value 0.0601 | S. cerevisiae deletion strains, locus YLR258W, strain gsy2, stronger effect = lower value 0.0594 | S. cerevisiae deletion strains, locus YLR262C, strain YPT6 (second series), stronger effect = lower value 0.0813 | S. cerevisiae deletion strains, locus YLR262C, strain YPT6, stronger effect = lower value 0.0988 | S. cerevisiae deletion strains, locus YLR268W, strain sec22, stronger effect = lower value 0.0715 | S. cerevisiae deletion strains, locus YLR320W, strain mms22, stronger effect = lower value 0.0747 | S. cerevisiae deletion strains, locus YLR330W, strain CHS5, stronger effect = lower value 0.0507 | S. cerevisiae deletion strains, locus YLR342W, strain FKS1 (second series), stronger effect = lower value 0.0621 | S. cerevisiae deletion strains, locus YLR342W, strain FKS1, stronger effect = lower value 0.0644 | S. cerevisiae deletion strains, locus YLR357W, strain rsc2, stronger effect = lower value 0.114 | S. cerevisiae deletion strains, locus YLR370C, strain arc18, stronger effect = lower value 0.0615 | S. cerevisiae deletion strains, locus YLR371W, strain rom2, stronger effect = lower value 0.0625 | S. cerevisiae deletion strains, locus YLR384C, strain iki3, stronger effect = lower value 0.0574 | S. cerevisiae deletion strains, locus YLR418C, strain cdc73, stronger effect = lower value 0.0973 | S. cerevisiae deletion strains, locus YML016C, strain PPZ1, stronger effect = lower value 0.0455 | S. cerevisiae deletion strains, locus YML032C, strain rad52, stronger effect = lower value 0.0731 | S. cerevisiae deletion strains, locus YML120C, strain ndi1, stronger effect = lower value 0.0563 | S. cerevisiae deletion strains, locus YML124C, strain tub3, stronger effect = lower value 0.0618 | S. cerevisiae deletion strains, locus YMR058W, strain fet3, stronger effect = lower value 0.064 | S. cerevisiae deletion strains, locus YMR078C, strain ctf18, stronger effect = lower value 0.0768 | S. cerevisiae deletion strains, locus YMR125W, strain sto1, stronger effect = lower value 0.0739 | S. cerevisiae deletion strains, locus YMR129W, stronger effect = lower value 0.0593 | S. cerevisiae deletion strains, locus YMR205C, strain PFK2, stronger effect = lower value 0.0873 | S. cerevisiae deletion strains, locus YMR223W, strain ubp8, stronger effect = lower value 0.0651 | S. cerevisiae deletion strains, locus YMR231W, strain pep5, stronger effect = lower value 0.0683 | S. cerevisiae deletion strains, locus YMR307W, strain GAS1, stronger effect = lower value 0.11 | S. cerevisiae deletion strains, locus YNL067W, strain RPL9B, stronger effect = lower value 0.0494 | S. cerevisiae deletion strains, locus YNL071W, strain lat1, stronger effect = lower value 0.0572 | S. cerevisiae deletion strains, locus YNL128W, strain TEP1, stronger effect = lower value 0.0628 | S. cerevisiae deletion strains, locus YNL153C, strain GIM3, stronger effect = lower value 0.0486 | S. cerevisiae deletion strains, locus YNL183C, strain NPR1, stronger effect = lower value -0.00105 | S. cerevisiae deletion strains, locus YNL209W, strain ssb2, stronger effect = lower value 0.0596 | S. cerevisiae deletion strains, locus YNL233W, strain BNI4, stronger effect = lower value 0.0559 | S. cerevisiae deletion strains, locus YNL248C, strain rpa49, stronger effect = lower value 0.0866 | S. cerevisiae deletion strains, locus YNL250W, strain rad50, stronger effect = lower value 0.107 | S. cerevisiae deletion strains, locus YNL271C, strain bni1, stronger effect = lower value 0.0664 | S. cerevisiae deletion strains, locus YNL298W, strain CLA4, stronger effect = lower value 0.0607 | S. cerevisiae deletion strains, locus YNL307C, strain MCK1, stronger effect = lower value 0.0673 | S. cerevisiae deletion strains, locus YNL322C, strain KRE1 (second series), stronger effect = lower value 0.0716 | S. cerevisiae deletion strains, locus YNR049C, strain mso1, stronger effect = lower value 0.0569 | S. cerevisiae deletion strains, locus YNR052C, strain pop2, stronger effect = lower value 0.0607 | S. cerevisiae deletion strains, locus YOL006C, strain TOP1, stronger effect = lower value 0.101 | S. cerevisiae deletion strains, locus YOL147C, strain pex11, stronger effect = lower value 0.0664 | S. cerevisiae deletion strains, locus YOR001W, strain rrp6, stronger effect = lower value 0.0665 | S. cerevisiae deletion strains, locus YOR061W, strain CKA2, stronger effect = lower value 0.0452 | S. cerevisiae deletion strains, locus YOR069W, strain VPS5, stronger effect = lower value 0.0467 | S. cerevisiae deletion strains, locus YOR070C, strain gyp1, stronger effect = lower value 0.0668 | S. cerevisiae deletion strains, locus YOR080W, strain dia2, stronger effect = lower value 0.0657 | S. cerevisiae deletion strains, locus YOR083W, strain WHI5, stronger effect = lower value 0.0673 | S. cerevisiae deletion strains, locus YOR106W, strain vam3, stronger effect = lower value 0.0651 | S. cerevisiae deletion strains, locus YOR136W, strain idh2, stronger effect = lower value 0.0728 | S. cerevisiae deletion strains, locus YOR144C, strain elg1, stronger effect = lower value 0.0629 | S. cerevisiae deletion strains, locus YOR184W, strain ser1, stronger effect = lower value 0.0779 | S. cerevisiae deletion strains, locus YOR231W, strain MKK1, stronger effect = lower value 0.103 | S. cerevisiae deletion strains, locus YOR265W, strain rbl2, stronger effect = lower value 0.0552 | S. cerevisiae deletion strains, locus YOR270C, strain vph1, stronger effect = lower value 0.0971 | S. cerevisiae deletion strains, locus YOR290C, strain snf2, stronger effect = lower value 0.0603 | S. cerevisiae deletion strains, locus YOR316C, strain cot1, stronger effect = lower value 0.0576 | S. cerevisiae deletion strains, locus YPL051W, strain arl3, stronger effect = lower value 0.0609 | S. cerevisiae deletion strains, locus YPL055C, strain LGE1, stronger effect = lower value 0.0695 | S. cerevisiae deletion strains, locus YPL078C, strain atp4, stronger effect = lower value 0.0642 | S. cerevisiae deletion strains, locus YPL106C, strain sse1, stronger effect = lower value 0.0953 | S. cerevisiae deletion strains, locus YPL240C, strain hsp82, stronger effect = lower value 0.0558 | S. cerevisiae deletion strains, locus YPL256C, strain CLN2, stronger effect = lower value 0.111 | S. cerevisiae deletion strains, locus YPR119W, strain clb2, stronger effect = lower value 0.0637 | S. cerevisiae deletion strains, locus YPR141C, strain kar3, stronger effect = lower value 0.0734 | S. cerevisiae deletion strains, locus YPR163C, strain tif3, stronger effect = lower value 0.0705 | S. cerevisiae deletion strains, locus YPR167C, strain met16, stronger effect = lower value 0.063 | S. cerevisiae deletion strains, strain wtn01, stronger effect = lower value 0.067 | S. cerevisiae strains, strain wild type, stronger effect = lower value 0.0467
inactive: S. cerevisiae deletion strains, locus YOL012C, strain htz1 0.22
